This note sets out measurements from PubChem BioAssay (NCI).

Where “and” joins values, the source holds several entries; their conditions need not be identical. Identical values can stand only once. About 83,000 compounds went through this panel and 20% of them were active in at least one assay; those are over-represented in the sample as a whole.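 96-well plates, one dose, 48 hours. Percent growth reported; active if below 10.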 Values without a mark were called inactive. Calls of active or inactive are those of the source.

The first assay concerns SF-539 CNS. Nature of the assay: NCI-60 one-dose screen, 48 h (100 = growth as untreated, 0 = no growth, -100 = all killed). The following applies: 10 µM unless noted.
As to `COc1ccc(NC2=C(I)C(=O)C(C)=C(C)C2=O)cc1`, the growth is -28.1% (active).

Take `CC(=O)Nc1cccc(-n2c(COc3ccc(Br)cc3)nc3ccccc32)c1`: the growth was 87.4% and 106%.

Consider `CCCSc1nnc(-c2sc3nc4ccccc4n3c2C)o1`, for which the growth was 108%.

`COc1cc(/C=N/NC(=O)c2ccc(OCc3nc4ccc(C)cc4[nH]3)cc2)cc(OC)c1OC`: the growth is 49.2%.

As for `COc1cc(CNC(=O)C[C@H](C)CCC=C(C)C)ccc1OCc1cn(-c2ccccc2Cl)nn1`, the growth is 75.2%.

As for `Cc1ccc(C(=O)Nc2cc(-n3ccnc3)cc(C(F)(F)F)c2)cc1-n1cc(-c2cnc3cccnn23)nn1`, the growth was 84.7%.

For the compound `O=C(Nc1ccc(Cl)c(C(F)(F)F)c1)N1CCN(c2cc(-c3cn(-c4ccccc4)nc3-c3cccc(O)c3)ccn2)CC1`, the growth is 7.9% (active).

For `FC(F)(F)CN1CCN(CCn2c(C(F)(F)F)cc3c(Cl)ncnc32)CC1`, the growth is 66.6%.

For `Nc1nnc(-c2cncc(Br)c2)c(-c2c[nH]c3ccc(Br)cc23)n1`, the growth is 52.3%.

As to `Nc1cc(-c2c[nH]c3ccc(Cl)cc23)nc2cc(-c3c[nH]c4ccccc34)nn12`, the growth is -81.5% (active).

On to `CN(C)CCOc1ccc(C(=O)C2[C@H](c3ccc(Cl)cc3)[C@@H](c3ccccc3)NC23C(=O)Nc2ccc(Cl)cc23)cc1` (some centres undefined), for which the growth was -98.5% (active).

In the case of `O=C(NNC(=S)NC(=O)c1ccccc1)c1ccc(OCc2nc3ccc(Cl)cc3[nH]2)cc1`, the growth was -91.2% (active).

Turning to `O=C(c1ccc(Cl)cc1)C1[C@H](c2ccccc2Cl)[C@@H](c2ccccc2)NC12C(=O)Nc1ccc(Br)cc12` (some centres undefined), the growth is -85.2% (active).

As to `COc1ccc(CCC2NCCc3c(Br)c4c(c(OC)c32)OCO4)cc1` (centres undefined), the growth is -39.4% (active).

With `O=C(Nc1ccc(Br)cc1)Nc1ccc(-c2ccc3c(c2)NC(=O)/C3=C\c2ccc[nH]2)cc1`, the growth is 26.5%.

In the case of `O=C(Nc1ccc(S(=O)(=O)N2CCCCC2)cc1)C(Cl)Cl`, the growth was 107%.

As for `O=C(N/N=C/c1ccc(Br)o1)c1[nH]c2ccc(Br)cc2c1-c1ccccc1`, the growth is -99.5% (active).

Take `COc1cc(/C=C/C(=O)c2ccc(S(=O)(=O)NCCNc3nc(N(C)C)nc(N4CCOCC4)n3)cc2)cc(OC)c1OC`: the growth is -87.3% (active).

For `CCCCNC(=S)Nc1ccc(OCc2nc3ccc(Cl)cc3[nH]2)cc1`, the growth is 28.4%.

Consider `COc1ccc(-c2cc(C(=O)N=Nc3c(O)[nH]c4ccc(Cl)cc34)c3ccccc3n2)cc1OC`, for which the growth was 101%.

As for `NS(=O)(=O)c1cccc(Nc2nc(SCC(=O)c3ccc(F)cc3)nc3ccccc23)c1`, the growth was 8.17% (active).

On to `COc1ccc2[nH]c(O)c(N=Nc3nc(-c4ccccc4)cs3)c2c1`, for which the growth is -11.9% (active).

With `COc1ccc(OC)c(Cn2cc(C#N)c(N)c2C(=O)c2ccc(Br)cc2)c1`, the growth was 47.7%.

Take `CC1=C(C)C(=O)C(N2CCSCC2)=CC1=O`: the growth was 96.2%.

Consider `N#Cc1c(-c2ccc(F)cc2)nc(SCc2ccc(F)cc2)nc1N1CCNCC1`, for which the growth was -98.9% (active).

As for `COc1ccc2[nH]cc(-c3cc4nc(-c5cn(C)c6ncccc56)cc(N)n4n3)c2c1`, the growth is -93.6% (active).

Turning to `O=C1Nc2ccccc2/C1=C\c1ccc(OCC(=O)c2ccc(Br)cc2)cc1`, the growth is 81.5%.

As to `Nc1nn2c(-c3cc4ccccc4oc3=O)ccnc2c1N=Nc1ccccc1`, the growth was -62.4% (active).

Turning to `O=c1c(-c2nc(-c3ccccc3)c(-c3ccccc3)[nH]2)coc2ccc(F)cc12`, the growth was 70.9%.

In the case of `Cc1ccccc1Nc1nnc(-c2c[nH]c3ccccc23)o1`, the growth is -25.9% (active).

Turning to `O=CNc1cccc(-n2cnc3cc(-c4ccc(O)cc4)ccc32)c1`, the growth is -6.56% (active).

With `CC1(C)CC(=O)C2=C(C1)OC(N)=C(c1nc3ccccc3[nH]1)C2c1ccc(Cl)cc1` (centres undefined), the growth was 29.3% and 106%.

Consider `CN1C(=O)/C(=C\C(=O)c2cc3ccccc3oc2=O)c2ccccc21`, for which the growth was 54%.

In the case of `Cc1ccc(C2CC(c3ccc(NC(=S)Nc4ccccc4)cc3)=NN2c2ccc(S(N)(=O)=O)cc2)cc1` (centres undefined), the growth is 10.3%.

On to `COc1cc(CNC(=O)[C@]23CCC(C)(C)CC2C2=CCC4[C@@]5(C)CCC(OC(C)=O)C(C)(C)C5CC[C@@]4(C)[C@]2(C)CC3)ccc1OCc1cn(-c2ccc(Cl)cc2Cl)nn1` (some centres undefined), for which the growth was 101%.

On to `Nc1ccc(-c2ccc3ncnc(N4CCc5cc(F)c(Cl)cc54)c3c2)cn1`, for which the growth was 24.9%.

The next assay has as its system UACC-257 melanoma. The assay is described as above. To be noted: 10 µM unless noted.
For `COc1ccc(NC2=C(I)C(=O)C(C)=C(C)C2=O)cc1`, the growth is -14.2% (active).

For the compound `CC(=O)Nc1cccc(-n2c(COc3ccc(Br)cc3)nc3ccccc32)c1`, the growth is 130% and 107%.

Turning to `CCCSc1nnc(-c2sc3nc4ccccc4n3c2C)o1`, the growth was 102%.

Take `COc1cc(/C=N/NC(=O)c2ccc(OCc3nc4ccc(C)cc4[nH]3)cc2)cc(OC)c1OC`: the growth is 11.3%.

As for `COc1cc(CNC(=O)C[C@H](C)CCC=C(C)C)ccc1OCc1cn(-c2ccccc2Cl)nn1`, the growth is 60.3%.

In the case of `Cc1ccc(C(=O)Nc2cc(-n3ccnc3)cc(C(F)(F)F)c2)cc1-n1cc(-c2cnc3cccnn23)nn1`, the growth is 47.8%.

For `O=C(Nc1ccc(Cl)c(C(F)(F)F)c1)N1CCN(c2cc(-c3cn(-c4ccccc4)nc3-c3cccc(O)c3)ccn2)CC1`, the growth was -16.6% (active).

With `FC(F)(F)CN1CCN(CCn2c(C(F)(F)F)cc3c(Cl)ncnc32)CC1`, the growth was 45.7%.

Regarding `COc1cccc(C(N)=Nc2ccc(OCCCCCCCCn3cncn3)cc2)c1`, the growth was 39.1%.

`Nc1nnc(-c2cncc(Br)c2)c(-c2c[nH]c3ccc(Br)cc23)n1`: the growth is 73.9%.

For `Nc1cc(-c2c[nH]c3ccc(Cl)cc23)nc2cc(-c3c[nH]c4ccccc34)nn12`, the growth is -73.2% (active).

On to `CN(C)CCOc1ccc(C(=O)C2[C@H](c3ccc(Cl)cc3)[C@@H](c3ccccc3)NC23C(=O)Nc2ccc(Cl)cc23)cc1` (some centres undefined), for which the growth was -81.2% (active).

For `O=C(NNC(=S)NC(=O)c1ccccc1)c1ccc(OCc2nc3ccc(Cl)cc3[nH]2)cc1`, the growth was -24.8% (active).

For the compound `O=C(c1ccc(Cl)cc1)C1[C@H](c2ccccc2Cl)[C@@H](c2ccccc2)NC12C(=O)Nc1ccc(Br)cc12` (some centres undefined), the growth was -30.7% (active).

With `COc1ccc(CCC2NCCc3c(Br)c4c(c(OC)c32)OCO4)cc1` (centres undefined), the growth was 37.5%.

Turning to `O=C(Nc1ccc(Br)cc1)Nc1ccc(-c2ccc3c(c2)NC(=O)/C3=C\c2ccc[nH]2)cc1`, the growth was 75.4%.

With `O=C(Nc1ccc(S(=O)(=O)N2CCCCC2)cc1)C(Cl)Cl`, the growth is 101%.

On to `O=C(N/N=C/c1ccc(Br)o1)c1[nH]c2ccc(Br)cc2c1-c1ccccc1`, for which the growth is 26.2%.

As for `COc1cc(/C=C/C(=O)c2ccc(S(=O)(=O)NCCNc3nc(N(C)C)nc(N4CCOCC4)n3)cc2)cc(OC)c1OC`, the growth is -26.5% (active).

For the compound `CCCCNC(=S)Nc1ccc(OCc2nc3ccc(Cl)cc3[nH]2)cc1`, the growth is 56.9%.

Turning to `COc1ccc(-c2cc(C(=O)N=Nc3c(O)[nH]c4ccc(Cl)cc34)c3ccccc3n2)cc1OC`, the growth was 115%.

With `NS(=O)(=O)c1cccc(Nc2nc(SCC(=O)c3ccc(F)cc3)nc3ccccc23)c1`, the growth was 14.4%.

Take `COc1ccc2[nH]c(O)c(N=Nc3nc(-c4ccccc4)cs3)c2c1`: the growth is 59.3%.

As to `COc1ccc(OC)c(Cn2cc(C#N)c(N)c2C(=O)c2ccc(Br)cc2)c1`, the growth was 55.6%.

Consider `CC1=C(C)C(=O)C(N2CCSCC2)=CC1=O`, for which the growth was 93.2%.

For the compound `N#Cc1c(-c2ccc(F)cc2)nc(SCc2ccc(F)cc2)nc1N1CCNCC1`, the growth was -90.7% (active).

As to `COc1ccc2[nH]cc(-c3cc4nc(-c5cn(C)c6ncccc56)cc(N)n4n3)c2c1`, the growth is 72.7%.

For `O=C1Nc2ccccc2/C1=C\c1ccc(OCC(=O)c2ccc(Br)cc2)cc1`, the growth was 73.6%.

Regarding `Nc1nn2c(-c3cc4ccccc4oc3=O)ccnc2c1N=Nc1ccccc1`, the growth is 109%.

Take `O=c1c(-c2nc(-c3ccccc3)c(-c3ccccc3)[nH]2)coc2ccc(F)cc12`: the growth was 77.6%.

Turning to `Cc1ccccc1Nc1nnc(-c2c[nH]c3ccccc23)o1`, the growth is 49.7%.

In the case of `O=CNc1cccc(-n2cnc3cc(-c4ccc(O)cc4)ccc32)c1`, the growth is 84.7%.

As to `CC1(C)CC(=O)C2=C(C1)OC(N)=C(c1nc3ccccc3[nH]1)C2c1ccc(Cl)cc1` (centres undefined), the growth was 97.4% and 109%.

Consider `CN1C(=O)/C(=C\C(=O)c2cc3ccccc3oc2=O)c2ccccc21`, for which the growth was 91.9%.

`Cc1cc(N=C(N)c2ccccc2)ccc1OCCCCCCCCn1ccnc1`: the growth is -2.36% (active).

For the compound `Cc1ccc(C2CC(c3ccc(NC(=S)Nc4ccccc4)cc3)=NN2c2ccc(S(N)(=O)=O)cc2)cc1` (centres undefined), the growth was 36.6%.

Turning to `COc1cc(CNC(=O)[C@]23CCC(C)(C)CC2C2=CCC4[C@@]5(C)CCC(OC(C)=O)C(C)(C)C5CC[C@@]4(C)[C@]2(C)CC3)ccc1OCc1cn(-c2ccc(Cl)cc2Cl)nn1` (some centres undefined), the growth was 88.6%.

For `Nc1ccc(-c2ccc3ncnc(N4CCc5cc(F)c(Cl)cc54)c3c2)cn1`, the growth is 43.1%.
